# Source: the supplement of paper PMC6555819
# Tests used:
# Assay in all cases: PBM binding z-score (relative to random genomic background probes); higher = stronger binding; sequences stand for … in GC…GCGATTGACAGCGTAGAATGAAGG
# [1] = test system: RARb homodimer (NR concentration 270 nM)
# In short: (§1)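 Probes were double-stranded and carried 34-nt variable regions with direct-repeat seeds, single-nucleotide variants, half-site ablations and random human genomic background sequences, printed on custom Agilent 4×180K protein-binding microarrays. Arrays were incubated 1 h with ligand-free nuclear receptor dimers in PBS pH 7.4, 2% milk, 0.02% Triton X-100, 1 mM DTT, 0.2 mg/mL BSA and 0.4 mg/ml salmon testes DNA. Antibodies against each partner (one per run) detected binding, and scanned fluorescence was regression-normalized. Binding z-scores use the random background probes as reference.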
# [2] = test system: RARg:RXRa (NR concentration 270 nM, RXRa partner concentration 90 nM)
# In short: as §1
# [3] = test system: RARg homodimer (NR concentration 270 nM)
# In short: as §1
# [4] = test system: RXRa DBDmut IVT, anti-RXR (DBD mutation: RXRa K156A/R161A, NR concentration 90 nM)
# In short: as §1
# [5] = test system: RXRa homodimer (NR concentration 180 nM)
# In short: as §1
# [6] = test system: THRa:RXRa (NR concentration 90 nM, RXRa partner concentration 90 nM)
# In short: as §1
# [7] = test system: THRa homodimer (NR concentration 90 nM)
# In short: as §1
# [8] = test system: VDR:RXRa (NR concentration 270 nM, RXRa partner concentration 90 nM)
# In short: as §1
# [9] = test system: VDR homodimer (NR concentration 270 nM)
# In short: as §1
Sequence,PBM binding z-score [1],PBM binding z-score [2],PBM binding z-score [3],PBM binding z-score [4],PBM binding z-score [5],PBM binding z-score [6],PBM binding z-score [7],PBM binding z-score [8],PBM binding z-score [9]
CGTAAAAGTTCAAGGTAACGTAACAGAAAGCAGC,3.55,4.73,5.27,4.27,3.81,2.92,1.17,3.38,2.67
AGAAGGAGGGCACGCTGAGTTGATAGCAGAGTAG,1.4,1.94,2.17,0.783,1.2,1.13,-0.112,1.41,1.04
CCTACTGCGCCAAAGGTCATTGATTCCAATGCTC,4.88,5.4,4.69,2.16,6.21,3.46,1.9,4.85,3.56
CGTCCAAGGTCATAGGTGGTCAGTGAAGACAGAT,4.26,5.65,5.75,3.99,5.94,4.18,2.79,4.72,3.02
GCTGCTAGGTCATCTGATGGTCAGCTAAAGCTCG,3.52,5.15,4.96,2,2.79,2.97,0.735,1.98,0.443
CATACAAGGTCAGCTAGGCCAGAGTAGGGACGGC,3.83,5.19,5.79,2.04,4.4,3.54,1.97,3.81,1.65
ATCTCTAGGTTAGACTCAGTTCAGTGAAGAACGC,1.37,1.4,1.14,1,0.687,1.52,1.21,1.7,2.48
GCAGACAGGTGAAACGCAGGTAACTTAGGGTGGC,0.119,0.872,0.154,-0.334,0.754,1.55,-0.353,-0.477,-0.61
TCGAGTATGTTACCAATGGGGCATTCAGCTTTCT,-0.135,-0.111,-0.492,0.904,-0.0794,-0.318,-0.731,-0.0704,-0.375
CCTCGGAGGACAACAGGACGTCAGAGCTGCCAGA,0.189,0.272,1.12,0.0264,-0.244,0.648,-0.377,-0.499,-0.354
CCTACTGGGCCATTCAGAGGTCATTGAGCATATG,4.08,4.6,3.1,0.996,3.54,3.27,1.22,4.17,3.44
TATGCTAGGTCAGTTGGTCAGCTAACGAGCTGCC,2.5,2.62,3.34,-0.0461,1.06,1.3,0.034,0.137,-0.256
CTCGAAAGGTCGCGCTCAGGTGAGTATACCAAAC,3.47,5.54,4.9,2.28,5.79,4.23,1.01,3.55,1.35
CCTCGGAGGACAGAAGGTCAGCGCTGTCCGCTTT,4.09,4.02,3.84,0.468,2.54,2.57,-0.027,1.22,0.0447
TCTTGCAGATCAGCAGGTTAAGAAAGCTGGCCAA,-0.126,-0.0186,-0.618,-0.0927,0.33,0.0241,-0.879,-0.0921,-0.987
TGTCAAAGTTCAAAGGTAACGTATGTATCCACAC,3.78,6.21,5.94,4.28,6.97,3.08,-0.0625,5.14,3.87
TAGCCTAAGTCATTGGGCCAGTATAGTACGCATC,-0.447,0.191,0.0194,-0.879,0.156,-0.214,-0.958,-0.202,-0.312
GCTGCTAGGGCAACTGATGGTCAGCTAAAGCTCG,0.973,0.792,1.27,-0.0325,-0.494,-0.0894,-1.3,-0.881,-1.03
ATCTTTAGGTAACCAAGTTCAGTGAATGCCGAAC,1.55,0.783,1.04,1.36,0.709,2.07,1.25,4.36,2.66
CGTCCAAGGTCAGCAGGTCAGTGCAAGCGACGTG,4.99,6.35,6.82,2.29,4.74,3.77,2.47,3.93,2.18
ATCGAAAGGCCGAAGGTGAGTATACCCACCCGAA,0.463,0.847,0.8,-0.881,0.581,0.037,-0.66,-0.338,-0.679
CCAGACAGGTGAGAAGGTTACTCAGCCTCGATTA,1.63,1.67,1.13,0.518,1,0.657,0.115,0.635,0.152
CCTACTGGGCCAAGGTCATTAATCAGTCAAAGCA,3.03,3.21,2.99,1.47,2.71,3.1,2.03,2.84,3.22
GATACAGGGTCAGCTAGGGGCCAGAGTATGGAAA,3.52,6.94,4.94,1.25,4.43,3.62,0.639,3.31,0.774
CGTCAACGTTCAAGGTAACGTAACAGAAAGCAGC,0.184,0.115,0.672,0.181,0.245,1.48,0.849,-0.14,-0.423
ATCGAAAGGTCGACGAGGTGAGTATCCACCGTTT,2.9,4.16,4.03,1.27,4.38,3.78,1.01,5.24,0.828
